Test results as given in PubChem BioAssay AID743366 (National Center for Advancing Translational Sciences (NCATS), 2014).

Test: qHTS profiling of inhibitors of Plasmodium falciparum (HB3) proliferation (acoustic dispense)
Conditions: P. falciparum HB3 in erythrocytes, SYBR Green, 72 h; at 49.8 µM (top of the series) unless noted

| Compound | activity (normalised, proliferation) [%] |
| --- | --- |
| Cn1cnc(=N)c2[nH]cnc21 | 1.41 |
| O=C1C(=O)c2ccccc2C(O)=C1C1CCC(c2ccc(Cl)cc2)CC1 (configuration not stated) | 3.49 |
| CN([C@@H](Cc1ccc(OS(=O)(=O)c2cccc3cnccc23)cc1)C(=O)N1CCN(c2ccccc2)CC1)S(=O)(=O)c1cccc2cnccc12 | 0.0465 |
| C=CCNC1=C2C[C@@H](C)C[C@H](OC)[C@@H](O)[C@@H](C)C=C(C)[C@H](OC(N)=O)[C@@H](OC)C=CC=C(C)C(=O)NC(=CC1=O)C2=O | -2.45 |
| CC[C@H]1OC(=O)[C@H](C)[C@@H](O[C@H]2C[C@@](C)(OC)[C@@H](O)[C@H](C)O2)[C@H](C)[C@@H](O[C@@H]2O[C@H](C)C[C@H](N(C)C)[C@@H]2O)[C@](C)(O)C[C@@H](C)CN(C)[C@H](C)[C@@H](O)[C@]1(C)O | -0.367 |
| CC(=NNC(=S)N1CCC1)c1ccccn1 | -0.583 |
| CN(Cc1cnc2nc(N)nc(N)c2n1)c1ccc(C(=O)N[C@@H](CCC(=O)O)C(=O)O)cc1 | 0.621 |
| CCCC[C@@H]1C[C@@H](C(=O)NC([C@H](C)Cl)[C@H]2O[C@H](S)[C@H](O)[C@@H](O)[C@@H]2O)N(C)C1 (some centres not stated) | 3.44 |
| CCC(=O)N1CCN(c2ccc(-n3c(=O)ccc4cnc5ccc(-c6cnc7ccccc7c6)cc5c43)cc2C(F)(F)F)CC1 | 0.244 |
| C=C[C@@H]1CN2CCC1C[C@@H]2C(O)c1ccnc2ccc(OC)cc12 (some centres not stated) | 1.73 |
| CC[C@H]1CN2CCc3cc(OC)c(OC)cc3[C@H]2C[C@@H]1C[C@@H]1NCCc2cc(OC)c(OC)cc21 | -0.337 |
| NC(=NCCCCCCN=C(N)N=C(N)Nc1ccc(Cl)cc1)N=C(N)Nc1ccc(Cl)cc1 | 8.37 |
| COc1ncnc(NS(=O)(=O)c2ccc(N)cc2)c1OC | 102 |
| CCN(CC)CCCC(C)Nc1ccnc2cc(Cl)ccc12 (configuration not stated) | -0.388 |
| C=CCn1c(=O)c2cnc(Nc3ccc(N4CCN(C)CC4)cc3)nc2n1-c1cccc(C(C)(C)O)n1 | -0.406 |
| CCc1nc(N)nc(N)c1-c1ccc(Cl)cc1 | 0.0675 |
| CC(C=CC(=O)NO)=C[C@@H](C)C(=O)c1ccc(N(C)C)cc1 | -0.304 |
| C[C@H]1c2cccc(O)c2C(O)=C2C(=O)[C@]3(O)C(O)=C(C(N)=O)C(=O)[C@@H](N(C)C)[C@@H]3[C@@H](O)[C@@H]21 | 2.34 |
| COc1cc([C@@H]2c3cc4c(cc3[C@@H](O[C@@H]3O[C@@H]5CO[C@@H](c6cccs6)O[C@@H]5[C@H](O)[C@@H]3O)[C@H]3COC(=O)[C@H]23)OCO4)cc(OC)c1O | -0.0351 |
| C[C@@H](Oc1ccc2[nH]nc(C=Cc3cnn(CCO)c3)c2c1)c1c(Cl)cncc1Cl | 1.95 |
| CCN[C@H]1C[C@H](C)S(=O)(=O)c2sc(S(N)(=O)=O)cc21 | 37.3 |
| CC(C)n1nc(-c2ccc3oc(N)nc3c2)c2c(N)ncnc21 | -0.709 |
